Screens deposited in PubChem by National Center for Advancing Translational Sciences (NCATS).
This is a sample that favours compounds with a hit; in the whole collection about 8.7% have one here.
Vaccinia mCherry – vaccinia inhibition (mCherry reporter) | Vaccinia virus mCherry reporter infection, fluorescence | Potency, µM (top dose mostly 36.5 µM), for inactives: at the highest dose activity change, negative = inhibition, hits mostly inhibitors | 310,000 compounds, 0.63% hits | AID 720579; calls by dose curve; tested in A549 cells; note: nearly all actives have a fitted effect of over 35% in size
AMA1-RON2 inh – disrupts binding of P. falciparum AMA1 to RON2. AlphaScreen AMA1-biotinylated RON2 peptide binding. 360,000 compounds, 0.2% hits. Potency, µM (doses to about 58.2 µM), for the others: top-dose activity change, negative = inhibition, usual class: inhibitors;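 note: 0% = vehicle wells and -100% = peptide control; nearly all actives have a fitted effect of over 45% in size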
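AMA1 (3D7) with his tag at 25 nM final met compounds first, then biotinylated RON2 peptide at 25 nM; detection used donor plus acceptor beads, 10 µg/mL apiece, read by AlphaScreen after 30 min at room temperature.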
Pf growth 48h – inhibits P. falciparum growth in the first generation, 48 h; P. falciparum luciferase growth in erythrocytes, 48 h; Potency, µM (highest dose often 28.7 µM), without a hit: at the highest dose activity change, negative = inhibition, usual class: inhibitors; 310,000 compounds, 5.9% hits
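In quantitative HTS format, infected erythrocytes bearing luciferase-reporter parasites were treated for a single generation at 37 C. Luminescence after adding detection reagent served as the growth measure.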
VACV Venus inh – inhibitors of vaccinia virus (Venus reporter); 330,000 compounds, 0.46% hits; Potency, µM (top dose mostly 36.5 µM), for the others: at the highest dose activity change, negative = inhibition, most hits filed as inhibitors; Vaccinia virus Venus reporter expression, fluorescence; AID 720580; calls by dose curve; tested in A549 cells; note: nearly all actives have a fitted effect of over 30% in size
Pf growth 96h – inhibits malaria parasite growth, 96 h | Potency, µM (titrated, usually from 28.7 µM), for inactives: at the top dose activity change, negative = inhibition, actives largely listed as inhibitors | P. falciparum luciferase reporter growth, 96 h | AID 504834 | 320,000 compounds, 6.9% hits
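96 h incubation, 37 C, 5% CO2, of luciferase-reporter P. falciparum-infected RBCs (2% hematocrit, 0.05% parasitemia final) with test compounds; endpoint luminescence.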
* hit, by the source's call; i = inactive; ? = inconclusive; / = no result shown; [ ] = dose if it differs, or a comment. Unless noted, calls come from the whole dose curve; as a rule, active = well fitted curve in the direction sought with a large enough effect; inconclusive = small, poorly fitted or top-dose-only effect, or another doubt; inactive = no such curve, though single readings can be large; an effect the other way counts as inactive or inconclusive. Unless noted, % is set by controls: 0 for no effect and ±100 for the full control effect; potency is the fitted concentration of half-maximal effect.

SMILES	Vaccinia mCherry	AMA1-RON2 inh	Pf growth 48h	VACV Venus inh	Pf growth 96h
O=C(CCc1nc2ccccc2c(=O)[nH]1)Nc1cccc(S(=O)(=O)N2CCCCC2)c1	-23%	1%	?	-20%	?
COc1ccc(C2=C(Nc3ccccc3)c3ccccc3C2=O)cc1	-3%	-12%	1µM*	-15%	-93%
CCOC(=O)CNS(=O)(=O)c1cc(-c2nnc(Nc3ccc4c(c3)OCO4)c3ccccc23)ccc1C	-7%	-23%	2.3µM*	-25%	?
CCOC(=O)C(=O)N1CCN(c2nc(-c3ccc(Cl)cc3)cs2)CC1	?	12%	13%	-27%	4.7µM*
CCOc1ccc(-c2c(C(=O)N/N=C/c3ccc(C)s3)nnn2-c2nonc2N)cc1	-22%	44%	-23%	-14%	?
Cc1cccc(N2CCN(C(=O)c3cnn(-c4ccc(F)cc4F)c3C3CCN(C(=O)OC(C)(C)C)CC3)CC2)c1C	?	/	/	-25%	/
Cc1ncc2c(c1CNC(=O)c1ccccc1F)CCN(C(=O)c1ccc3c(c1)OCCO3)C2	-9%	/	/	-7%	/
Nc1nonc1C(=O)NCCNCc1c(OCc2ccccc2F)ccc2ccccc12	/	-7%	4.7µM*	/	/
Cc1ccc(-c2c(C(=O)N/N=C/c3cccs3)nnn2-c2nonc2N)cc1	/	24%	?	/	1.2µM*
CCOC(=O)c1cccc(NC(=O)CSc2nnc(-c3ccoc3C)n2CCOC)c1	?	-2%	0%	-20%	1.2µM*
Cc1cccc(-n2c(SCC(=O)N3CC(=O)Nc4ccccc43)nc3ccccc3c2=O)c1	-24%	-22%	13µM*	-23%	?
Cc1cc(C(=O)c2ccccc2)c(NC(=O)CN2CCOCC2)s1	-22%	5%	12%	-12%	30%
CC1CCc2nn(CC(=O)N3CCc4ccccc43)cc2C1 (stereo not given)	/	-8%	/	/	10µM*
COc1cccc(-c2c(C(=O)N/N=C/c3ccc(C)o3)nnn2-c2nonc2N)c1	-9%[7.34 µM]	121%	?	13%[7.34 µM]	?
CCN1CCN(C(=O)c2ccc3c(c2)N(Cc2ccccc2F)C(=O)c2ccccc2S3=O)CC1 (stereo not given)	2%	/	/	-6%	/
Cc1ccccc1NC(=O)COc1coc(CN2CCCc3ccccc32)cc1=O	i	-9%	?	-23%	?
NC(=Nc1ccccc1)Nc1ccccc1	/	-7%	-1%	/	?
CCOc1cc(N2CCOCC2)c(OCC)cc1NC(=O)CSc1ccccc1C(=O)O	/	-6%	?	/	9.3µM*
CCOc1ccc(-c2ncncc2-c2ccccc2OC)c(O)c1	-13%	12%	2.9µM*	-13%	?
CCCCN(C)CCCNC(=O)CCn1nc(-c2ccccc2)ccc1=O	-9%	16%	1%	-4%	0.12µM*
COc1nc(SC)nc(Cl)c1Cc1ccc(OC(C)C)cc1	-12%	11%	-16%	-6%	1µM*
O=C(CCCN1C(=O)/C(=C/c2ccccc2)SC1=S)N1CCOCC1	?	?	?	?	3%
CCc1nc(SCC(=O)Nc2cccc3ccccc23)[nH]c(=O)c1C	-15%	-3%	0%	7%	-14%
COc1ccc(Br)c(C(=O)Nn2c(C)nc3ccccc3c2=O)c1	-12%	2%	1%	-13%	40%
O=C(Nc1ccc(S(=O)(=O)Nc2nccs2)cc1)C(F)(F)F	i	10%	/	-11%	/
Cc1ccc(C(=O)N[C@@H](C)CN2C3=NC[C@H](C)N3C[C@H]2Cc2ccc(O)cc2)cc1Br	/	/	10µM*	/	4.1µM*
Cc1ccc2nc(-c3ccc(O)c(O)c3)cn2c1	-4%	3.5µM*	-114%	-13%	-2%
Cc1ccc(Nc2cc(C)c(C#N)c3nc4ccccc4n23)cc1Cl	-25%	/	/	-9%	/
